Here are results for 27 compounds from PubChem BioAssay (EPA / NIEHS).

The source made the active and inactive calls. The calls were made as follows: active = hit-call score of the fitted dose curve at least 0.9, where 1 is the maximum; inactive = score below 0.9.

Chain of Tumor necrosis factor (Homo sapiens) (P01375 whole entry, looked up): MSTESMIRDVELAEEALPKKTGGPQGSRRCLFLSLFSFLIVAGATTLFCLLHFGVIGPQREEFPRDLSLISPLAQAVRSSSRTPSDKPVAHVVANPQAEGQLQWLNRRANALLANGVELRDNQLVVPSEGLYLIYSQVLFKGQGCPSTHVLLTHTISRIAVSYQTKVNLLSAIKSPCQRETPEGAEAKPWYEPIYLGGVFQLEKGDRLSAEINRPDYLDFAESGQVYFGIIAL

Read-out in the first test: Tissue Factor, F3 (gene 2152)
Nature of the test: BSK_LPS_TissueFactor: BioMAP Diversity Plus: LPS Assay for Tissue Factor Biomarker Activity (AID 2283084). The conditions noted are these: primary human HUVEC with PBMC; actives raise or lower the signal. The method in brief:
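Human umbilical vein endothelial cells co-cultured with peripheral blood mononuclear cells were dosed and stimulated with LPS. Cell-surface CD142 was quantified by ELISA at 24 h. Activity was fitted bidirectionally against DMSO baseline.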
Take `NC(=O)N1c2ccccc2C=Cc2ccccc21`: the result was inactive.

Take `c1ccc2c(c1)-c1cccc3c1c-2cc1ccccc13`: the half-maximal activity concentration (AC50) is 552 nM (active).

As for `CCOc1ccc2[nH]cc(C(=O)NCc3ccccc3)c(=O)c2n1`, the result was inactive.

On to `CCc1ccc(O)c(C(C)(C)C)c1`, for which the outcome was inactive.

In the case of `CCc1cccc(CC)c1N`, the outcome was inactive.

For the compound `FC(F)=C(F)C(F)(F)C(F)(F)C(F)(F)C(F)(F)C(F)(F)C(F)(F)F`, the outcome was inactive.

In the case of `NNC(=O)c1ccncc1`, the result was inactive.

On to `OC[C@H]1O[C@@H]2O[C@H]3[C@H](O)[C@@H](O)[C@@H](O[C@H]4[C@H](O)[C@@H](O)[C@@H](O[C@H]5[C@H](O)[C@@H](O)[C@@H](O[C@H]6[C@H](O)[C@@H](O)[C@@H](O[C@H]7[C@H](O)[C@@H](O)[C@@H](O[C@H]1[C@H](O)[C@H]2O)O[C@@H]7CO)O[C@@H]6CO)O[C@@H]5CO)O[C@@H]4CO)O[C@@H]3CO`, for which the outcome was inactive.

Take `CCCCCCCC1CCC(=O)O1` (centres undefined): the outcome was inactive.

As to `OCC(CO)(CO)CO`, the result was inactive.

Read-out in another test: Tumor necrosis factor (Homo sapiens) (UniProt P01375)
Kind of test: BSK_LPS_TNFa: BioMAP Diversity Plus: LPS Assay for Tumour Necrosis Factor alpha (TNFa) Biomarker Activity (AID 2283085).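 As to AC50: TNFa protein level quantified by ELISA in the co-culture.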 The following applies: primary human HUVEC with PBMC; actives raise or lower the signal. The essentials: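 Cells (umbilical vein endothelium plus peripheral blood mononuclear cells) were dosed with chemical, incubated 24 h, then TNFa was quantified by ELISA; values derive from bidirectional fitting with DMSO as baseline.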
On to `CCCCN1C(=O)[C@@H]([C@H](O)C2CCCCC2)NC(=O)C12CCN(Cc1ccc(Oc3ccc(C(=O)O)cc3)cc1)CC2`, for which the outcome was inactive.

With `C[Si](C)(C)C(F)(F)C(F)(F)C(F)(F)F`, the outcome was inactive.

Consider `OCc1c[nH]c2ccccc12`, for which the outcome was inactive.

For the compound `C[C@]12C=CC(=O)C=C1CC[C@H]1[C@@H]3C[C@@H](O)[C@](O)(C(=O)CO)[C@@]3(C)C[C@H](O)[C@@]12F`, the concentration at half-maximal activity (AC50) was 557 nM (active).

In the case of `S=P(N1CC1)(N1CC1)N1CC1`, the result was inactive.

As to `CCCOc1ccc(S(=O)(=O)N2CCN(CC)CC2)cc1-c1nc2c(CC)n(Cc3ccccn3)nc2c(=O)[nH]1`, the half-maximal activity concentration (AC50) was 3630 nM (active).

As for `Cc1ccc(S(=O)(=O)NC(=O)NN2CCCCCC2)cc1`, the outcome was inactive.

Take `CC(C)c1nnc2ccc(-c3ocnc3-c3cc(F)ccc3F)cn12`: the concentration at half-maximal activity (AC50) is 148 nM (active).

Turning to `CCCCCCCCCCCCCCO`, the result was inactive.

In the case of `OC[C@H]1O[C@@](CO)(O[C@H]2O[C@H](CO)[C@@H](O)[C@H](O)[C@H]2O)[C@@H](O)[C@@H]1O`, the result was inactive.

As to `COCc1nnc(-c2ccc[n+]([O-])c2)n1-c1c(Cl)c(Cl)cc2[nH]c(=O)c(=O)[nH]c12`, the outcome was inactive.

With `O=C(Cl)C(F)(F)C(F)(F)C(F)(F)C(=O)Cl`, the outcome was inactive.

Regarding `OC(CCl)CCl`, the result was inactive.

For `CCn1nc(C)c2c1C(=O)NCC(c1ccc(O)cc1)=N2`, the AC50 was 780 nM (active).

Consider `O=S1(=O)CCCO1`, for which the outcome was inactive.

Take `c1ccc(C(O[C@@H]2CCCN(CCc3ccc4c(c3)OCO4)C2)c2ccccc2)cc1`: the result was inactive.

Regarding `O=S(=O)(O)CCC(F)(F)C(F)(F)C(F)(F)C(F)(F)C(F)(F)C(F)(F)F`, the outcome was inactive.

As to `NC(=O)N1c2ccccc2C=Cc2ccccc21`, the result was inactive.

Regarding `c1ccc2c(c1)-c1cccc3c1c-2cc1ccccc13`, the outcome was inactive.

Consider `CCOc1ccc2[nH]cc(C(=O)NCc3ccccc3)c(=O)c2n1`, for which the result was inactive.

Regarding `CCc1ccc(O)c(C(C)(C)C)c1`, the AC50 is 36600 nM (active).

In the case of `CCc1cccc(CC)c1N`, the result was inactive.

For `FC(F)=C(F)C(F)(F)C(F)(F)C(F)(F)C(F)(F)C(F)(F)C(F)(F)F`, the result was inactive.

On to `NNC(=O)c1ccncc1`, for which the result was inactive.

Consider `OC[C@H]1O[C@@H]2O[C@H]3[C@H](O)[C@@H](O)[C@@H](O[C@H]4[C@H](O)[C@@H](O)[C@@H](O[C@H]5[C@H](O)[C@@H](O)[C@@H](O[C@H]6[C@H](O)[C@@H](O)[C@@H](O[C@H]7[C@H](O)[C@@H](O)[C@@H](O[C@H]1[C@H](O)[C@H]2O)O[C@@H]7CO)O[C@@H]6CO)O[C@@H]5CO)O[C@@H]4CO)O[C@@H]3CO`, for which the outcome was inactive.

`CCCCCCCC1CCC(=O)O1` (centres undefined): the result was inactive.

Regarding `OCC(CO)(CO)CO`, the outcome was inactive.

Read-out in the next test: Vascular cell adhesion molecule 1 (VCAM1), VCAM1 (gene 7412)
Kind of test: BSK_LPS_VCAM1: BioMAP Diversity Plus: LPS Assay for Vascular cell adhesion molecule 1 (VCAM1) Biomarker Activity (AID 2283086). The following applies: primary human HUVEC with PBMC; actives raise or lower the signal. The essentials:
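Cells are dosed in an LPS-stimulated endothelial/mononuclear co-culture and, after 24 h, VCAM-1 is quantified by ELISA. Activity in either direction is fitted relative to the DMSO negative control.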
Turning to `CCCCN1C(=O)[C@@H]([C@H](O)C2CCCCC2)NC(=O)C12CCN(Cc1ccc(Oc3ccc(C(=O)O)cc3)cc1)CC2`, the outcome was inactive.

Regarding `C[Si](C)(C)C(F)(F)C(F)(F)C(F)(F)F`, the result was inactive.

On to `OCc1c[nH]c2ccccc12`, for which the result was inactive.

For `C[C@]12C=CC(=O)C=C1CC[C@H]1[C@@H]3C[C@@H](O)[C@](O)(C(=O)CO)[C@@]3(C)C[C@H](O)[C@@]12F`, the result was inactive.

Take `S=P(N1CC1)(N1CC1)N1CC1`: the outcome was inactive.

In the case of `CCCOc1ccc(S(=O)(=O)N2CCN(CC)CC2)cc1-c1nc2c(CC)n(Cc3ccccn3)nc2c(=O)[nH]1`, the result was inactive.

With `Cc1ccc(S(=O)(=O)NC(=O)NN2CCCCCC2)cc1`, the outcome was inactive.

Take `CC(C)c1nnc2ccc(-c3ocnc3-c3cc(F)ccc3F)cn12`: the AC50 is 979 nM (active).

On to `CCCCCCCCCCCCCCO`, for which the AC50 was 29600 nM (active).

Consider `OC[C@H]1O[C@@](CO)(O[C@H]2O[C@H](CO)[C@@H](O)[C@H](O)[C@H]2O)[C@@H](O)[C@@H]1O`, for which the result was inactive.

`COCc1nnc(-c2ccc[n+]([O-])c2)n1-c1c(Cl)c(Cl)cc2[nH]c(=O)c(=O)[nH]c12`: the outcome was inactive.

For `O=C(Cl)C(F)(F)C(F)(F)C(F)(F)C(=O)Cl`, the outcome was inactive.

With `OC(CCl)CCl`, the result was inactive.

As to `CCn1nc(C)c2c1C(=O)NCC(c1ccc(O)cc1)=N2`, the outcome was inactive.

On to `O=S1(=O)CCCO1`, for which the outcome was inactive.

For `c1ccc(C(O[C@@H]2CCCN(CCc3ccc4c(c3)OCO4)C2)c2ccccc2)cc1`, the outcome was inactive.

Take `O=S(=O)(O)CCC(F)(F)C(F)(F)C(F)(F)C(F)(F)C(F)(F)C(F)(F)F`: the result was inactive.

Take `NC(=O)N1c2ccccc2C=Cc2ccccc21`: the result was inactive.

Take `c1ccc2c(c1)-c1cccc3c1c-2cc1ccccc13`: the outcome was inactive.

For the compound `CCOc1ccc2[nH]cc(C(=O)NCc3ccccc3)c(=O)c2n1`, the result was inactive.

As to `CCc1ccc(O)c(C(C)(C)C)c1`, the concentration at half-maximal activity (AC50) is 30500 nM (active).

On to `CCc1cccc(CC)c1N`, for which the outcome was inactive.

On to `FC(F)=C(F)C(F)(F)C(F)(F)C(F)(F)C(F)(F)C(F)(F)C(F)(F)F`, for which the outcome was inactive.

For `NNC(=O)c1ccncc1`, the outcome was inactive.

As for `OC[C@H]1O[C@@H]2O[C@H]3[C@H](O)[C@@H](O)[C@@H](O[C@H]4[C@H](O)[C@@H](O)[C@@H](O[C@H]5[C@H](O)[C@@H](O)[C@@H](O[C@H]6[C@H](O)[C@@H](O)[C@@H](O[C@H]7[C@H](O)[C@@H](O)[C@@H](O[C@H]1[C@H](O)[C@H]2O)O[C@@H]7CO)O[C@@H]6CO)O[C@@H]5CO)O[C@@H]4CO)O[C@@H]3CO`, the result was inactive.

With `CCCCCCCC1CCC(=O)O1` (centres undefined), the outcome was inactive.

As to `OCC(CO)(CO)CO`, the outcome was inactive.

What is called AC50 is the concentration giving half of the maximal activity seen.
